Test results from PubChem BioAssay (EPA / NIEHS).
Several values for one entry are separate records, joined by “and”; a condition that tells them apart may be missing. Equal entries are not always repeated. Records with an inconclusive call do not appear. A structure can be active in one record and inactive in another. Activity calls are given as the source filed them. How the source made its calls: active means hit-call score of the fitted dose curve at least 0.9, where 1 is the maximum; inconclusive means response in the unintended direction; inactive means score below 0.9.

molecular target: zebrafish Thyroid Hormone Receptor beta (TRb), thrb (gene 30607) (UniProt Q9PVE4); assay: ATG_zfTRb_XSP2: Attagene TRANS-FACTORIAL Multi-Species (XSP1) HepG2 Assay for zebrafish Thyroid Hormone Receptor beta (TRb) (AID 2283836);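 on AC50: potency for induction of reporter signal above DMSO so agonist direction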
In short: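 HepG2 cells transiently transfected with chimeric zebrafish TRb-GAL4 reporter units, dosed 24 h with 3 nM 6-alpha-fluorotestosterone and 1.5 nM norgestrel present. Reporter mRNA quantified by RT-PCR and capillary electrophoresis; gain fitted against DMSO.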

Sequence of zebrafish Thyroid Hormone Receptor beta (TRb), thrb (gene 30607) (Q9PVE4 whole entry, looked up, the tested form may be a part): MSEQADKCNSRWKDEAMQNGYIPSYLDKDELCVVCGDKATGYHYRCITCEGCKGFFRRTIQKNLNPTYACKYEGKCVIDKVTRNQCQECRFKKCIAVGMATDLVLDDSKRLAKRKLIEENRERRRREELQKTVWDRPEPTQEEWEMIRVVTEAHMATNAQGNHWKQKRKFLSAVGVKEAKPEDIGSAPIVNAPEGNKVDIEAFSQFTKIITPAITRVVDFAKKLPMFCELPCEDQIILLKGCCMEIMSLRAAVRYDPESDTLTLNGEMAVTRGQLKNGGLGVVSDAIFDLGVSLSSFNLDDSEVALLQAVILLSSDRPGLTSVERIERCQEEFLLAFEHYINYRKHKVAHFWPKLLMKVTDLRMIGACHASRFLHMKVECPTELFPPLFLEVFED

| Structure (SMILES) | outcome | AC50 |
| --- | --- | --- |
| CN(CCOc1ccc(CC2SC(=O)NC2=O)cc1)c1ccccn1 (centres undefined) | inactive |  |
| O=c1cc(-c2ccccc2)oc2cc(O)cc(O)c12 | inactive | 100 µM (active) |
| CN(C)C(=N)N=C(N)N | inactive |  |
| O=C(Oc1ccccc1)c1ccc(O)cc1 | inactive |  |
| CCCCCCCCCCCCN | inactive |  |

molecular target: frog Thyroid hormone Receptor alpha (TRa), thra-a (gene 397942) (UniProt P15204); assay: ATG_frTRa_XSP2: Attagene TRANS-FACTORIAL Multi-Species (XSP2) HepG2 Assay for frog Thyroid hormone Receptor alpha (TRa) (AID 2283839);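 on AC50: AC50 reflects induction of frog TRa-driven reporter mRNA above DMSO baseline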
In short: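 Reporter transcripts were measured by RT-PCR with capillary electrophoresis after 24 h dosing of HepG2 carrying transiently transfected multi-reporter units, including a chimeric frog TRa-GAL4 construct. Activity was taken as increase over DMSO vehicle.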

Sequence of frog Thyroid hormone Receptor alpha (TRa), thra-a (gene 397942) (P15204 whole entry, looked up, the tested form may be a part): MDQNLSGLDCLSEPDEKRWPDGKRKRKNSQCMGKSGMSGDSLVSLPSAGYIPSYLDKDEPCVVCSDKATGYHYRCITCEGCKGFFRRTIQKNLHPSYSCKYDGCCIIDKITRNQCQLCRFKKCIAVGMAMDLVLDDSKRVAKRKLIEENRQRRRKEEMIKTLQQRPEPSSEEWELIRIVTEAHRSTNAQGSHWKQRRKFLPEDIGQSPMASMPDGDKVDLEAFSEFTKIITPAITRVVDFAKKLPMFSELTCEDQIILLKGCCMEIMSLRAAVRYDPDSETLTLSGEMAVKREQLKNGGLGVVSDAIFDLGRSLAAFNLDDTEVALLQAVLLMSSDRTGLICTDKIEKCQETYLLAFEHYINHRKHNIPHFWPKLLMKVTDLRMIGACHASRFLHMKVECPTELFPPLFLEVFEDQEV

| Structure (SMILES) | outcome | AC50 |
| --- | --- | --- |
| CN(CCOc1ccc(CC2SC(=O)NC2=O)cc1)c1ccccn1 (centres undefined) | inactive |  |
| O=c1cc(-c2ccccc2)oc2cc(O)cc(O)c12 |  | 26.2 µM (active) and 1.8 µM (active) |
| CN(C)C(=N)N=C(N)N | inactive |  |
| O=C(Oc1ccccc1)c1ccc(O)cc1 | inactive | 166 µM (active) |
| CCCCCCCCCCCCN | inactive |  |

molecular target: human Thyroid hormone Receptor beta (TRb), THRB (gene 7068) (UniProt P10828); assay: ATG_hTRb_XSP2: Attagene TRANS-FACTORIAL Multi-Species (XSP2) HepG2 Assay for human Thyroid hormone Receptor beta (TRb) (AID 2283840);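 further: actives raise reporter mRNA so potency reflects agonist-like gain of signal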
In short: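 Activity of exogenous human TRb–Gal4 fusion measured by reporter mRNA from RT-PCR and capillary electrophoresis, 24 h after dosing transfected HepG2. 6-alpha-fluorotestosterone (3 nM) and norgestrel (1.5 nM) present. Gain-of-signal fit relative to DMSO.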

Sequence of human Thyroid hormone Receptor beta (TRb), THRB (gene 7068) (P10828 whole entry, looked up, the tested form may be a part): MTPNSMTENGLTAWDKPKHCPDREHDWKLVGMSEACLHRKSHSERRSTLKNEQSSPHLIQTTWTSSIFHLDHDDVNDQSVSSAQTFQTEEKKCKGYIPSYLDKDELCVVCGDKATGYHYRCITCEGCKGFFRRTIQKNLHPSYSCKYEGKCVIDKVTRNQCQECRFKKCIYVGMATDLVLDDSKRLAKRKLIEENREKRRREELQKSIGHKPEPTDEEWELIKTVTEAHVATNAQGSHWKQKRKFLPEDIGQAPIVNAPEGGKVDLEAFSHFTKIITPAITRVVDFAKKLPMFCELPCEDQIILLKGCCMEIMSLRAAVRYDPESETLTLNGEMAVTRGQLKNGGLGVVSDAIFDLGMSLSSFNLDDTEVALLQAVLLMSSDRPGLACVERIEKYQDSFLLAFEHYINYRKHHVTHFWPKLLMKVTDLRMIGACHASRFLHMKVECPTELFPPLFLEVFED

| Structure (SMILES) | AC50 | outcome |
| --- | --- | --- |
| O=c1cc(-c2ccccc2)oc2cc(O)cc(O)c12 | 100 µM (active) | inactive |
| CN(C)C(=N)N=C(N)N |  | inactive |
| O=C(Oc1ccccc1)c1ccc(O)cc1 |  | inactive |

system: Sodium/Iodide Symporter (NIS), SLC5A5 (gene 6528); assay: CPHEA_Stoker_NIS_Inhibition_RAIU: CPHEA's Radioactive Iodide Uptake (RAIU) Assay for Sodium/Iodide Symporter (NIS) Inhibition, Stoker and Laws Labs (AID 2283841)
In short: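 HEK293T cells stably expressing human NIS (hNIS-HEK293T-EPA) were exposed to test chemicals at 0.001–100uM (0.5% final DMSO) with 125I at a final 329pM in HBSS/10mM HEPES pH 7.4. After 2 hours at room temperature and ice-cold washes, intracellular 125I was counted as CPM and normalized to DMSO wells.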

| Structure (SMILES) | outcome | AC50 |
| --- | --- | --- |
| Cc1ccc(O)c(C(C)(C)C)c1 | inactive |  |
| c1ccc(CCCc2ccccn2)cc1 | inactive |  |
| O=C1c2ccccc2C(=O)N1SC1CCCCC1 | inactive |  |
| CCCCCCCCC | inactive |  |
| CC(C)=CCCC(C)=CCCC(C)=CCO | inactive |  |
| CCN(CC)c1ccc2c(-c3ccccc3C(=O)O)c3ccc(=[N+](CC)CC)cc-3oc2c1 | inactive |  |
| CC(C)C[C@H]1C(=O)N2CCC[C@H]2[C@]2(O)O[C@](NC(=O)[C@@H]3C=C4c5cccc6[nH]c(Br)c(c56)C[C@H]4N(C)C3)(C(C)C)C(=O)N12 | inactive |  |
| O=c1cc(-c2ccccc2)oc2cc(O)cc(O)c12 | inactive |  |
| BrC1CCC(Br)C(Br)CCC(Br)C(Br)CCC1Br (centres undefined) | inactive |  |
| CCN(CC)CCOC(=O)c1ccc(N)cc1 | inactive |  |
| CCCCCCCCCCCCCCCCCC(=O)OCC(CC)CCCC (centres undefined) | inactive |  |
| c1ccc2[nH]ccc2c1 | inactive |  |
| COc1cc(C(C)(C)C)c(O)c(C(C)(C)C)c1 | inactive |  |
| CSc1nc(NC2CC2)nc(NC(C)(C)C)n1 |  | 10 µM (active) |
| Cc1ccc(S)cc1 | inactive |  |
| CCCCCCCCCCCCCOS(=O)(=O)O | inactive |  |

system: not listed separately; assay: CPHEA_Stoker_NIS_Cytotoxicity: Cytotoxicity Assessment for CPHEA's Radioactive Iodide Uptake (RAIU) Assay for Sodium/Iodide Symporter (NIS) Inhibition, Stoker and Laws Labs (AID 2283897);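 on AC50: active means loss of ATP signal versus DMSO meaning cytotoxicity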
In short: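 hNIS-HEK293T-EPA human kidney cells were exposed for 2 hours at room temperature to test chemicals (0.001–100uM, 0.5% final DMSO) in HEPES-buffered HBSS, pH 7.4. Viability was read as ATP content by luciferase bioluminescence, loss of signal versus DMSO.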

| Structure (SMILES) | outcome | AC50 |
| --- | --- | --- |
| Cc1ccc(O)c(C(C)(C)C)c1 | inactive |  |
| c1ccc(CCCc2ccccn2)cc1 | inactive |  |
| O=C1c2ccccc2C(=O)N1SC1CCCCC1 |  | 79.4 µM (active) |
| CCCCCCCCC | inactive |  |
| CC(C)=CCCC(C)=CCCC(C)=CCO | inactive |  |
| CCN(CC)c1ccc2c(-c3ccccc3C(=O)O)c3ccc(=[N+](CC)CC)cc-3oc2c1 |  | 13.3 µM (active) |
| CC(C)C[C@H]1C(=O)N2CCC[C@H]2[C@]2(O)O[C@](NC(=O)[C@@H]3C=C4c5cccc6[nH]c(Br)c(c56)C[C@H]4N(C)C3)(C(C)C)C(=O)N12 | inactive |  |
| O=c1cc(-c2ccccc2)oc2cc(O)cc(O)c12 | inactive |  |
| BrC1CCC(Br)C(Br)CCC(Br)C(Br)CCC1Br (centres undefined) | inactive |  |
| CCN(CC)CCOC(=O)c1ccc(N)cc1 | inactive |  |
| CCCCCCCCCCCCCCCCCC(=O)OCC(CC)CCCC (centres undefined) | inactive |  |
| CC(C)=CCC[C@](C)(O)[C@@H]1CC=C(C)CC1 | inactive |  |
| O=C(Oc1ccccc1)c1ccc(O)cc1 | inactive |  |
| COc1cc(C(C)(C)C)c(O)c(C(C)(C)C)c1 | inactive |  |
| CSc1nc(NC2CC2)nc(NC(C)(C)C)n1 | inactive |  |
| Cc1ccc(S)cc1 | inactive |  |
| CCCCCCCCCCCCCOS(=O)(=O)O | inactive |  |
